pS6 MEF inh: reduces mTORC1 signaling in Tsc2 and p53 null MEF cells. Tsc2-/- p53-/- MEF, phospho-rpS6 immunofluorescence/PI, 24 h. 44,000 compounds, 0.78% hits. Potency, µM (highest dose often 38.3 µM), without a hit: top-dose activity change, negative = inhibition, most hits filed as inhibitors;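 note: plate controls were DMSO for no effect and rapamycin for full effect; nearly all actives have a fitted effect of over 50% in size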
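Tsc2-/-, p53-/- mouse embryonic fibroblasts (empty-vector line) exposed to compound 24 hrs at 37 C, fixed, immunostained for phospho-rpS6 and counterstained with propidium iodide. Acumen laser scanning gives % positive cells from Alexa 488/PI ratio, thresholded using 7.5 nM rapamycin; PI count gives viability.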
S16 viability: S16 Schwann cell cytotoxicity; 43,000 compounds, 0.48% hits; S16 Pmp22-F2sN Schwann cells viability, CellTiter-Glo, 24 h; Potency, µM (titrated, usually from 57.5 µM), inactives show at the top dose activity change, negative = cytotoxicity, actives largely listed as cytotoxic; note: % is set by controls: 0 for no effect and ±100 for the full control effect; nearly all actives have a fitted effect of over 65% in size
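Used to flag compounds lowering reporter output through toxicity, this quantitative HTS measures ATP-based CellTiter-Glo luminescence in S16 Pmp22-F2sN Schwann cells after 24 h compound exposure at 37C.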
OvCa metastasis: inhibitors of ovarian cancer cell adhesion and invasion in omental model | 46,000 compounds, 0.1% hits | Potency, µM (titrated, usually from 45.8 µM), for the others: at the top dose activity change, negative = inhibition, most hits filed as inhibitors | SKOV3ip1-GFP adhesion/invasion on 3D omental model, fluorescence;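 note: plate controls were DMSO wells for no effect and tomatine positive control wells for full effect; nearly all actives have a fitted effect of over 65% in size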
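Adhesion/invasion was scored as fixed GFP-labeled SKOV3ip1 cell counts (488/509 nm), normalized to DMSO and tomatine controls. Cancer cells in serum-free medium, with four compound doses (0.36-46 umol/L), sat 2 hr at RT then 16 hr at 37 C on a 48 hr fibroblast/mesothelial/ECM culture.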
GALC G270D act: enhancers of human galactocerebrosidase G270D mutant activity in cells. Potency, µM (titrated, usually from 57.5 µM), hits mostly activators. 45,000 compounds, 0.1% hits. P54803. 145M-Twi-hGALC-G270D cells (Twitcher mouse brain line with human GALC G270D), HMU-beta-Gal fluorescence, 48 h; note: 0% is about no effect; nearly all actives have a fitted effect of over 65% in size
Target sequence (P54803 whole entry G286D): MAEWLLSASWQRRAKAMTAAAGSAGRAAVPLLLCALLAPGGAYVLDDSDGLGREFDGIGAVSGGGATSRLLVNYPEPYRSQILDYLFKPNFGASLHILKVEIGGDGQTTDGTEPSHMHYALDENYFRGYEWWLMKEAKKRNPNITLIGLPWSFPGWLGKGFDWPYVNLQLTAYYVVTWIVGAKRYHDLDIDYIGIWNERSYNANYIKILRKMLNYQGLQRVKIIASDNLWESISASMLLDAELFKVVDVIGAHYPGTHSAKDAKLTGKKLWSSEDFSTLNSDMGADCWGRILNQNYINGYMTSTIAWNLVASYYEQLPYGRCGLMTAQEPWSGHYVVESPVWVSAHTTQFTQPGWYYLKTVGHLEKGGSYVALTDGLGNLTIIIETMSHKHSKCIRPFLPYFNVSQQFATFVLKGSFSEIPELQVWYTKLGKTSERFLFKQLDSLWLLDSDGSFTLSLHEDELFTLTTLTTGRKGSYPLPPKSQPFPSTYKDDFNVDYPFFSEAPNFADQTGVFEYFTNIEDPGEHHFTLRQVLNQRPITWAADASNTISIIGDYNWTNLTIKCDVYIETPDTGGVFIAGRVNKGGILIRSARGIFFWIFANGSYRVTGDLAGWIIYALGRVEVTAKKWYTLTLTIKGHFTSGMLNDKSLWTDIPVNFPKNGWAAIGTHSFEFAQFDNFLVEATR
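Live 145M-Twi cells (Twitcher mouse brain-derived, GALC-null) stably expressing human GALC-G270D, with a wild-type GALC line, were compound-treated. Residual GALC activity was then read as fluorescence from 0.1 mM final HMU-β-gal at pH 5.2; higher signal means activation.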
NTMT1 inh: blocks human N-terminal methyltransferase 1 activity; Q9BV86; NTMT1 MTase-Glo SAH luminescence, purified enzyme; Potency, µM (top dose mostly 114 µM), without a hit: top-dose activity change, negative = inhibition, most hits filed as inhibitors; 59,000 compounds, 2.5% hits;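 note: plate controls were DMSO vehicle for no effect and no enzyme for full effect; nearly all actives have a fitted effect of over 65% in size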
PMP22 txn: modulators of PMP22 gene transcription in S16 Schwann cells. 43,000 compounds, 2% hits. S16 Pmp22-F2sN Schwann cells (luciferase reporters placed in the Pmp22 gene), FLuc/NLuc coincidence luminescence, 24 h. Potency, µM (titrated, usually from 57.5 µM), inactives show top-dose activity change, negative = inhibition, actives largely listed as inhibitors; active = clear falling dose curves in both reporters; inconclusive = both reporters move, but less clearly or upward; inactive = either reporter flat; the % is the NLuc reporter signal; note: % is set by controls: 0 for no effect and ±100 for the full control effect
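Rat S16 Pmp22-F2sN cells, 500-1,000/well in phenol red-free DMEM + 10% FBS, compound-treated 24 h (37C, 5% CO2). Luminescence: FLuc read, Stop&Glo added, NLuc read.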
An asterisk follows results filed as active; i = inactive; ? = inconclusive; . = not tested or not shown; ! = a repeat was not active; [ ] = another dose, or the depositor's remark. An excerpt weighted towards active compounds, which were near 3.6% of everything screened. Unless noted, calls come from the whole dose curve; as a rule, active = well fitted curve in the direction sought with a large enough effect; inconclusive = small, poorly fitted or top-dose-only effect, or another doubt; inactive = no such curve, though single readings can be large; an effect the other way counts as inactive or inconclusive. Potency is the fitted concentration of half-maximal effect.

SMILES	pS6 MEF inh	S16 viability	OvCa metastasis	GALC G270D act	NTMT1 inh	PMP22 txn
CCc1nnc2c(Nc3ccc(N(CC)CC)cc3C)nc3ccccc3n12	-2.5%	-10.1%	-5.5%	i	89.1µM*	-30.6%
CC(C)(C)N[S+](=O)([O-])c1cccc(-c2nnc(SCc3ccc(C(=O)O)cc3)n2-c2ccc(F)cc2)c1	.	.	.	.	0.8%	.
CC[C@]1(O)CC2CN(CCc3c([nH]c4ccccc34)[C@@](C(=O)OC)(c3cc4c(cc3OC)N(C)[C@H]3[C@@](O)(C(=O)OC)[C@H](OC(C)=O)[C@]5(CC)C=CCN6CC[C@]43[C@@H]65)C2)C1 (stereo not given in full)	.	.	.	.	44.7µM*!	.
O=C(Nc1ccc(Cl)cc1)C1CCCN(C(=O)c2cccc(-c3ccco3)c2)C1 (stereo not given)	.	.	.	.	1.2%[57.5 µM]	.
Cc1noc(/C=C/N(C)C)c1S(=O)(=O)N1CCCC(C(=O)Nc2ccc(F)cc2F)C1 (stereo not given)	18.5µM*	2.5%	-6.2%	i	-1.2%	-39.7%
C=C1C(O)C(OC(=O)c2ccccc2)C2C(C)(C(=O)O)CCCC2(C)C1CC/C(C)=C\CO (stereo not given)	.	.	.	.	13.3%[29.8 µM]	.
CN(C)CCCNc1cc(N2CCN(C3CCCCC3)CC2)c2noc3c2c1C(=O)c1ccccc1-3	?	?	?	i	11.2µM*	?
CCOC(=O)c1ccc(NC(=O)Cn2nc3c4ccccc4n(Cc4cccc(F)c4)cc-3c2=O)cc1	1.5%	0.4%	-1.8%	i	79.4µM*	?
Cc1ccc(OCC(=O)Nc2ccc3c(c2)sc(=O)n3C)cc1	2.4%	-1.5%	-0.4%	i	4.2%	-7.2%
c1nc(NCC2CCCO2)c2ccc(-c3ccc4c(c3)OCO4)cc2n1 (stereo not given)	.	.	.	.	-18.9%[57.5 µM]	.
COc1ccc(N2CCN(C(=O)c3ccc4c(=O)n(CCc5ccc(OC)c(OC)c5)c(=O)[nH]c4c3)CC2)cc1	-5.8%	?	-11.3%	i	4.8%	13.4µM*
Cc1ccc(Cn2c(=O)c3cccnc3n(CC(=O)Nc3cccc(C(F)(F)F)c3)c2=O)cc1	-1.2%	-7.8%	-2.9%	i	7.5%	?
O=C(N[C@H](Cc1cscn1)C(=O)N[C@@H](CC1CCCCC1)[C@@H](O)[C@@H](O)C1CC1)c1nc2ccccc2[nH]1	.	.	.	.	5.0%[57.5 µM]	.
C#Cc1cccc(Nc2nc3cc(C(=O)O)ccc3c3cncnc23)c1	.	.	.	.	25.1µM*	.
C=C1C2=CC(O)C(C)C1(C)CC/C(C)=C/CCC1(C)OC1C2=O (stereo not given)	.	.	.	.	2.3%[29.8 µM]	.
CCCCCCc1cccc(NC(=O)[C@H](N)CCP(=O)(O)O)c1	.	.	.	.	1.2%[12.6 µM]	.
O=C(O)c1cccc(Nc2ncnc3ccc(Br)cc23)c1	-29.7%	-2.5%	0.1%	i	20.4%	-20.2%
O=C1c2ccccc2-c2onc3c(N4CCN(C5CCCCC5)CC4)cc(NCCO)c1c23	5.1%	6.7%	i	i	?	-2.0%
CC(=O)O[C@@H]1[C@H](O[C@@H]2O[C@H](CO)[C@@H](O)[C@H](O)[C@H]2O)[C@@H](O[C@@H]2O[C@@H](C)[C@H](O)[C@@H](O[C@@H]3O[C@H](CO)[C@@H](O)[C@H](O)[C@H]3O)[C@H]2O)[C@H](OC(=O)[C@]23CCC(C)(C)C[C@H]2C2=CCC4[C@@]5(C)C[C@H](O)[C@H](O[C@@H]6O[C@H](C(=O)O)[C@@H](O)[C@H](O)[C@H]6O)[C@@](C)(C(=O)O)C5CC[C@@]4(C)[C@]2(C)CC3)O[C@@H]1C (stereo not given in full)	.	.	.	.	2.7%[6.45 µM]	.
CCC1=C[C@@H]2CN(C1)Cc1c([nH]c3ccccc13)[C@@](C(=O)OC)(c1cc3c(cc1OC)N(C)[C@@H]1[C@@](O)(C(=O)OC)[C@H](OC(C)=O)[C@]4(CC)C=CCN5CC[C@]31[C@@H]54)C2	.	.	9.3%	.	17.1µM*	.
CC(=O)N1c2ccc(S(=O)(=O)NCC3CCC(C(=O)Nc4ccccc4C)CC3)cc2CC1C (stereo not given)	-25.7%	-8.4%	9.8%	i	11.4%	-27.0%
CC(C)c1ccc(Nc2c(-c3ccccn3)nc3ccccn23)cc1	-18.7%	8.91µM*	?	i	12.5%	14.2µM*
O=C1Nc2ccccc2/C1=C/c1cc(Cl)c(O)c(Cl)c1	.	.	.	.	35.5µM*!	.
CCN(CC)CCCC(C)Nc1c2ccc(Cl)cc2nc2ccc(OC)cc12 (stereo not given)	.	.	.	i	44.7µM*!	.
N#CC1=C2SCN(C3CCCCC3)CN2C(=O)CC1c1ccc(Br)cc1 (stereo not given)	-5.3%	28.2%	-3.8%	i	35.5µM*	-35.3%
SMILES	pS6 MEF inh	S16 viability	OvCa metastasis	GALC G270D act	NTMT1 inh	PMP22 txn
Cc1ccc(C(Nc2ccccn2)c2ccc3cccnc3c2O)cc1 (stereo not given)	-19.1%	31.6µM*	-28.0%	i	10.2%	?
CN1N=C(N)c2cn([C@@H]3O[C@H](COP(=O)(O)O)[C@@H](O)[C@@H]3O)c3ncnc1c23	.	.	2.3%	.	?	.
CCc1ccc(C(=O)c2cn(CC(=O)Nc3cc(F)ccc3F)c3nc(C)ccc3c2=O)cc1	-4.4%	-17.2%	i	3.98µM*	-0.2%	-26.5%
O=S(=O)(NCc1ccc(Cl)cc1)c1ccc(N2CCCCS2(=O)=O)cc1	-18.9%	?	-11.4%	?	-8.0%	?
CCCCN(CC)C(=O)CSc1c2c(nc3ccc(Cl)cc13)CCCC2	-11.1%	5.1%	-4.1%	i	-5.2%	?
CCCCS(=O)(=O)c1oc(-c2ccc(F)cc2)nc1S(=O)(=O)c1ccccc1	2.93µM*	4.47µM*	?	i	2.7%	2.38µM*
Clc1cc(Cl)c2c(c1)N=C1CCCCCN1C2	.	.	.	.	12.4%	.
CCC(=O)C1=C(c2cccc(OC)c2)N(C(=O)CC)n2c(nnc2C2CCCCC2)S1	0.5%	?	?	i	11.0%	?
C[C@@]1(F)[C@H](O)[C@@H](CO)O[C@H]1n1ccc(N)nc1=O	.	.	.	.	9.1%	.
COc1ccc(C)cc1S(=O)(=O)NCC(c1cccs1)S(=O)(=O)c1ccc(C)cc1 (stereo not given)	-6.6%	25.1µM*	-2.5%	i	-0.2%	?
Cc1oc2ncnc(N3CCCCC3)c2c1C(=O)Nc1cccc(Cl)c1C	-0.7%	-1.6%	0.3%	i	89.1µM*	-21.3%
COc1ccc(C2CC(=O)N3CN(C4CCCCC4)CSC3=C2C#N)c(OC)c1 (stereo not given)	9.1%	6.7%	8.0%	i	15.8µM*	-12.3%
CN(C)c1ccc2nc3ccc(=[N+](C)C)cc-3sc2c1	.	.	1.4%	i	31.6µM*	.
CC(C)c1cnn2c(NCc3ccccc3)cc(NCCCCCCN)nc12	.	.	-29.4%	.	?	.

Screens (PubChem)
